Bioassay records deposited in PubChem BioAssay by National Center for Advancing Translational Sciences (NCATS).
SARS PLpro yeast: inhibitors of SARS-CoV papain-like protease in yeast; 330,000 tested, 0.19% active; Potency, µM (series often up to 32.9 µM), for inactives: top-dose activity, positive = growth rescue, actives largely listed as activators; S. cerevisiae expressing SARS-CoV PLpro, growth rescue; calls by dose curve; note: potency is the fitted concentration of half-maximal effect; 0% is about no effect; nearly all actives have a fitted effect of over 55% in size
Pf growth 48h: inhibits P. falciparum growth in the first generation, 48 h. P. falciparum luciferase growth in erythrocytes, 48 h. Potency, µM (doses to about 28.7 µM), for the others: at the top dose activity change, negative = inhibition, usual class: inhibitors. 310,000 tested, 5.9% active. AID 504832; note: potency is the fitted concentration of half-maximal effect; % is set by controls: 0 for no effect and ±100 for the full control effect
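A one-generation exposure of luciferase-tagged malaria parasites in RPMI 1640/Albumax erythrocyte culture, 37 C and 5% CO2. Inhibition is inferred from decreased luminescence after adding detection reagent.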
Shiga toxin inh: Shiga toxin inhibition. inhibition, % at 38.7 µM. Vero cells, Shiga toxin protein synthesis inhibition reporter. AID 2315. 290,000 tested, 9.2% active; in the data active = inhibition mostly above about 28%, no sharp cut-off; inactive = mostly below about 43%; note: 0% is about no effect
CHX counter: counter-screen hit for Shiga toxin inhibitors, cycloheximide; 300,000 tested, 12% active; max response, %; cell reporter, cycloheximide protein synthesis inhibition counterscreen; in the data active = max response mostly above about 13%, no sharp cut-off; inactive = mostly below about 14%; note: read at 38.3 µM for the half of the compounds with a filed dose; 0% is about no effect
AMA1-RON2 inh: disrupts binding of P. falciparum AMA1 to RON2 | AlphaScreen AMA1-biotinylated RON2 peptide binding | Potency, µM (titrated, usually from 58.2 µM), inactives show top-dose activity change, negative = inhibition, actives largely listed as inhibitors | 360,000 tested, 0.2% active;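 note: potency is the fitted concentration of half-maximal effect; 0% = vehicle wells and -100% = peptide control; nearly all actives have a fitted effect of over 45% in size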
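AMA1 (3D7) with his tag at 25 nM final met compounds first, then biotinylated RON2 peptide at 25 nM; detection used donor plus acceptor beads, 10 µg/mL apiece, read by AlphaScreen after 30 min at room temperature.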
Pf growth 96h: P. falciparum growth inhibition at 96 hours | 320,000 tested, 6.9% active | P. falciparum luciferase reporter growth, 96 h | Potency, µM (doses to about 28.7 µM), for the others: top-dose activity change, negative = inhibition, hits mostly inhibitors; note: potency is the fitted concentration of half-maximal effect; % is set by controls: 0 for no effect and ±100 for the full control effect
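P. falciparum expressing integrated firefly luciferase grown in erythrocytes (2% hematocrit, 0.05% parasitemia final) with compounds for 96 hours at 37 C, 5% CO2. Growth inhibition read as loss of luminescence after adding luciferase detection reagent.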
Numbers without * were called inactive; ? = inconclusive; · = no result shown. Sampled rows, rich in hits. Any-hit rate of the full collection: about 19%. Unless noted, calls come from the whole dose curve; as a rule, active = well fitted curve in the direction sought with a large enough effect; inconclusive = small, poorly fitted or top-dose-only effect, or another doubt; inactive = no such curve, though single readings can be large; an effect the other way counts as inactive or inconclusive.

SMILES | SARS PLpro yeast | Pf growth 48h | Shiga toxin inh | CHX counter | AMA1-RON2 inh | Pf growth 96h
O=C(Cn1cccc1C(=O)c1ccccc1)NCc1ccc(Cl)cc1 | 4% | 16% | 16 | -4 | ? | -1%
COc1ccc(C(=O)COC(=O)C2CCC(=O)N2)cc1 (stereo not drawn) | -2% | ? | -8 | -2 | -10% | ?
COc1cc([N+](=O)[O-])cc(/C=N/NC(=O)CSc2ccccn2)c1O | 5% | 11% | 12 | -2 | 56% | 20%
O=C(NNc1cc(Cl)ccc1Cl)c1cccs1 | -3% | ? | -2 | -3 | -21% | ?
Cc1cc(NC(=O)CCSc2nc(-c3ccco3)cc(C(F)(F)F)n2)n(-c2ccccc2)n1 | 7% | 12µM* | 3 | 1 | 1% | -16%
C/C(=N\NC(=O)c1cccc([N+](=O)[O-])c1)c1ccncc1 | 3% | 32% | 27 | 10 | 8% | 17%
COCC1CCCCN1C(=O)c1ccc(OC)c(OC2CCN(C(C)C)CC2)c1 (stereo not drawn) | -4% | 10% | 93* | 57* | 8% | 61%
CCCCN(Cc1ccco1)C(=O)C1CCCN(c2ncnc3c2nc2n3CCCCC2)C1 (stereo not drawn) | -2% | 9.3µM* | 25 | 3 | -6% | 15%
CC1CC1C(=O)Nc1nc(-c2cccs2)c(-c2cccs2)s1 (stereo not drawn) | -47% | 4% | -41 | 19* | 26% | -23%
COC(=O)CC1C(=O)NCCN1C(=O)CSc1nnc(Nc2ccc(OC)cc2)s1 (stereo not drawn) | -9% | ? | -21 | 5 | -4% | ·
Cc1ccc(N(C(=O)CCC(=O)Nc2nccs2)C(C(=O)NC(C)(C)C)c2ccc(O)cc2)cc1 (stereo not drawn) | 0% | ? | -17 | 3 | 8% | 8.3µM*
Cc1cccn2c(CNCC3(c4ccccc4)CCCC3)c(C(=O)N3CCOCC3)nc12 | 0% | ? | -6 | 0 | 2% | -15%
O=C(CSc1nnc(NC(=O)c2ccccc2Cl)s1)Nc1ccc2c(c1)oc1ccccc12 | 12% | 108% | 54* | 34* | · | ?
CCCCN(CC)c1nc(-c2ccncc2)nc2ccccc12 | -48% | 2.9µM* | -16 | -1 | -17% | ·
Cc1c(C)c2ccc(OC(C)C(=O)NCc3ccccn3)cc2oc1=O (stereo not drawn) | -3% | 37% | 8 | -2 | 79% | 2%
O=C(Nc1ccc(Cl)cn1)c1cccc(S(=O)(=O)N2CCCC2)c1 | 2% | -9% | 41* | 14* | 3% | -2%
O=C(COc1ccc(Cl)cc1)Nc1ncccn1 | 2% | 55% | 35* | 34* | 3% | ·
O=C(Nc1nc2ccccc2s1)c1ccc(N2CCCCC2)c([N+](=O)[O-])c1 | ? | 48% | 102* | 45* | -23% | ?
COc1ccc(NC(=O)OCCn2c([N+](=O)[O-])cnc2C)cc1 | -11% | 7% | -12 | -2 | 0% | 282%
Brc1ccc(-c2csc(N3CCc4ccccc4C3)n2)cc1 | 0% | 10% | -9 | -3 | 3% | 35%
COc1ccc(C2=CC(c3ccc(F)cc3)n3nnnc3N2)cc1 (stereo not drawn) | 4% | · | 30 | 13 | 17% | ?
CCN1CCN(c2c(S(=O)(=O)c3ccc(C)c(C)c3)cnc3ccc(F)cc23)CC1 | -2% | ? | -2 | -1 | -5% | 2.3µM*
COc1ccc(C)cc1Nc1n[n+](-c2ccccc2)c(-c2c(Cl)cccc2Cl)s1 | -6% | 10µM* | 12 | 3 | ? | 7.4µM*
O=C(COc1ccccc1Cl)Nc1ccccc1C(=O)N1CCOCC1 | -2% | 15% | 29 | 18* | -11% | ?
O=C(NCc1ccccc1)c1ccc(CN2CCC(Cc3ccccc3)CC2)cc1 | -1% | 13µM* | -1 | -4 | -11% | -4%
SMILES | SARS PLpro yeast | Pf growth 48h | Shiga toxin inh | CHX counter | AMA1-RON2 inh | Pf growth 96h
CC(C)c1ccc(-c2csc3nc[nH]c(=O)c23)cc1 | -2% | 48% | · | 24* | -10% | 54%
CCOc1ccc(S(=O)(=O)N2CCN(C(=O)c3cc(C4CC4)nn3-c3ccccc3)CC2)cc1 | 2% | 4.7µM* | · | · | -6% | ?
NC(=O)c1cc(C(=O)c2ccc(Cl)cc2Cl)c[nH]1 | -2% | 4% | -2 | 7 | -10% | -1%
O=S1(=O)NC(=NCC(c2ccco2)N2CCCCC2)c2ccccc21 (stereo not drawn) | -1% | ? | 4 | -1 | 0% | 13µM*
CCOc1ccc(CN2CCC(Cc3ccccc3)CC2)cc1 | 0% | 13% | -22 | -3 | -17% | 0%
O=C(O)CCC(=O)N1CCC(n2nnc3cc(C(F)(F)F)ccc32)CC1 | -5% | 2.1µM* | -6 | -2 | 20% | 0%
O=C(NCCc1ccc(F)cc1)Nc1ccccc1 | 0% | 4% | 31* | 30* | 0% | ?
COc1ccccc1CNC(=O)CS(=O)Cc1nc(-c2ccccc2C)oc1C (stereo not drawn) | -1% | · | -6 | -4 | 1% | 5.2µM*
COc1cc(C(CCN2CCCCC2)c2c(OC)cc(OC)c3c2OC(=O)CC3c2ccc(N(C)C)cc2)cc(OC)c1OC (stereo not drawn) | · | · | -9 | 4 | · | ·
Cn1c(SCC(=O)NCCc2ccccc2)ncc(C(=O)Nc2ccc(F)cc2)c1=O | 10% | -6% | · | · | 2% | 3%
CCCCn1nnc(NC(=O)c2cc3ccccc3o2)n1 | -1% | 143% | 42* | 44* | -14% | ·
Cc1ccc(-n2c(-c3cccs3)nc3nc4ccccc4nc32)cc1 | 16% | 1% | -8 | -2 | · | 2.9µM*
C[C@@H]1CN([C@H](C)CO)C(=O)CCCn2cc(nn2)CO[C@H]1CN(C)C(=O)c1ccc2ccn(C)c2c1 | · | · | · | · | 2% | ·
C[C@H](NS(=O)(=O)c1ccc2c(c1)OCCCO2)C(=O)N1CCN(Cc2ccc(C#N)cc2)CC1 | -10% | -13% | · | · | 4% | ?
O=[N+]([O-])c1ccc(Nc2ccccc2)nc1 | 6% | 39% | -2 | 2 | 12% | 314%
COCc1cc(=O)n2[nH]c(C(C)(C)C)cc2n1 | -1% | ? | 2 | 1 | -1% | 36%
O=C(N1CCc2ccc(S(=O)(=O)N3CCN(S(=O)(=O)c4ccc5c(c4)OCCO5)CC3)cc2C1)C(F)(F)F | · | · | 6 | 8 | · | ·
Cc1cc(N2CCN(C)CC2)nc2ccc(NC(=O)c3ccc(Br)o3)cc12 | 0% | 1.7µM* | 101* | 26* | -26% | 43%
CCOC(=O)c1cc(-c2ccccc2)sc1NC(=O)CC(C)C | -27% | ? | -15 | -5 | 14% | 7.4µM*
CCCN(CCC)CCCNC(=O)c1cn(C)c2ccc(S(=O)(=O)N(C)C3CCCCC3)cc2c1=O | -25% | ? | 7 | -5 | 2% | 4%
O=C(Nc1ccccc1N1CCCC1)C1CCN(C(=O)c2ccc(F)cc2)CC1 | 1% | ? | · | · | 5% | 2%
O=C(c1ccc(C#Cc2ccccc2)o1)N1CCN(c2ccccn2)CC1 | -16% | -19% | 2 | -4 | -23% | 8.3µM*
CCOC(=O)c1c(NS(=O)(=O)c2ccccc2)n(CCCOC)c2nc3ccccc3nc12 | 4% | 10µM* | -3 | -1 | -12% | 0%
CC1Nc2ncnc(N3CCN(c4ccccc4)CC3)c2N(Cc2ccccc2)C1=O (stereo not drawn) | 0% | ? | · | · | -1% | ?
Cc1cc(O)c(CN2CCN(S(=O)(=O)c3cccs3)CC2)cc1C(C)C | -3% | 1.7µM* | · | · | -2% | 4.1µM*
